The record followed here is PubChem BioAssay AID743192 (National Center for Advancing Translational Sciences (NCATS), 2013).

Active and inactive are the calls of the source. Calls come from the whole dose curve; as a rule, active = well fitted curve in the direction sought with a large enough effect; inactive = no such curve, though single readings can be large or run the other way.

Sequence of L-lactate dehydrogenase B chain (Homo sapiens) (P07195 whole entry, looked up): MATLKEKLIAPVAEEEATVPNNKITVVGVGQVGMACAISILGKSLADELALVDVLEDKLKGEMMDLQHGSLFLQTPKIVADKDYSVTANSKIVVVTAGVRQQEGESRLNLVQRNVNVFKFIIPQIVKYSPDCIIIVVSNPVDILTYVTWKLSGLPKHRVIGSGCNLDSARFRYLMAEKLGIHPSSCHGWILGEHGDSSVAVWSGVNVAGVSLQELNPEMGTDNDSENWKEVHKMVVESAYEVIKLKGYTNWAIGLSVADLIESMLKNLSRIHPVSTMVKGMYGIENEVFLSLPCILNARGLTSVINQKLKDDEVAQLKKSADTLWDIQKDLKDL

In this assay the target is L-lactate dehydrogenase B chain (Homo sapiens) (UniProt P07195). Description: Extended Characterization of HPGD Inhibitors: Counterscreen Against LDHB. The settings on record: LDHB enzyme, diaphorase/resazurin coupled fluorescence; series mostly up to 114 µM; activity, negative = inhibition: at the top concentration. From the text:
The central role of HPGD is to inactivate prostaglandins such as prostaglandin E2 (PGE2) or prostaglandin D2 (PGD2). These prostaglandins are involved in a number of processes, including inflammation, differentiation, and cellular signaling, which makes HPGD an important target for pharmacological intervention. A number of prostaglandins of particular biological interest have been identified as substrates of HPGD. […] Over-production of PGE2 has been reported to promote tumor-associated neovascularization, cell proliferation, and tumor growth. […] In order to further characterize the compounds, we ran them against an LDHB counterscreen. LDHA converts pyruvate to lactate while regenerating NAD+ from NADH. LDHA enzymatic activity is then coupled to the activity of diaphorase, which reversibly catalyzes the reaction of NAD+ to NADH while simultaneously reducing resazurin to the fluorescent resorufin. This change in fluorescence signal (excitation 544 nm; emission, 590 nm) was monitored using the ViewLux CCD imager (Perkin Elmer). Data were normalized against no enzyme control wells and no compound control wells. NIH Chemical Genomics Center [NCGC] NIH Molecular Libraries Probe Centers Network [MLPCN] MLPCN Grant: MH084681 Assay Submitter (PI): Structural Genomics Consortium
3 uL of LDHB enzyme in assay buffer are added to plate before 23 nL of compound/control are pinned into the solution. After a 15 min incubation, 1 uL of NADH (60 uM final) and sodium pyruvate (160 uM final) are added, incubated at 8 min at RT before another 1 uL of Diaphorase / Resazurin is added. The plate is read on the ViewLux after a 10 min RT incubation
As to `Cc1cc(-c2nnc3n2CCCCC3)c(C)n1-c1cccc(C(F)(F)F)c1`, the “activity, negative = inhibition” value is 4.68% (inactive).
`Cc1cccc(-n2cnc3cc(C(=O)N4CCCC(C(F)(F)F)C4)ccc32)c1` (stereo not given): the “activity, negative = inhibition” value was 3.07% (inactive).
For `O=C(c1ccc2c(c1)ncn2-c1cccc(Cl)c1)N1CCCCC1` the value was 11.5% (inactive).
For `COc1ccc(-n2cnc3cc(C(=O)N4CCCCC4)ccc32)cc1` the value was 5.92% (inactive); for `Cc1cccc(-n2cnc3cc(C(=O)N4CCCC(C)(C)C4)ccc32)c1`, -0.0782% (inactive); for `Cc1cc(-c2nnc3n2CCCCC3)c(C)n1-c1cccc(C#N)c1`, 0.167% (inactive).
For `Cc1cc(-c2nnc3n2CCCCC3)c(C)n1-c1ccc(Cl)c(Cl)c1` the value was 11% (inactive).
In the case of `Cc1ccc(-n2c(C)cc(-c3nnc4n3CCCCC4)c2C)cc1`, the “activity, negative = inhibition” value is 7.15% (inactive).
The figure for `O=C(c1ccc2c(c1)ncn2-c1cccc(C(F)(F)F)c1)N1CCCCC1` is 5.8% (inactive); for `Cc1cc(-c2nnc3n2CCCCC3)c(C)n1-c1cccc(Cl)c1` it is 1.42% (inactive).
